Source: PubChem BioAssay (NCATS)
Inconclusive results are not listed. Calls of active or inactive are those of the source. Unless noted, the call rests on the fitted dose curve; in most records, active means well fitted curve in either direction with a large enough effect (not every such curve was filed as active); inconclusive means small, poorly fitted or top-dose-only effect, or another doubt; inactive means flat fitted curve, though single readings scatter.

Legend:
[1] = target: Lysosomal acid glucosylceramidase (Homo sapiens) (UniProt P04062); test: Glucocerebrosidase-p2 (AID 348; in the data active means potency below about 10 µM; further: potency means the concentration at half of the fitted maximal effect); settings: purified GBA, blue fluorogenic substrate, 40 min
Method in brief: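 Compounds titrated from 0.6 nM upwards against 0.2 nM enzyme in pH 5.9 citric acid/KH2PO4, taurocholate, tween-20; blue fluorogenic substrate 80 uM, 40 min room temperature, stopped and read Ex 365/Em 440 for AC50.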

[2] = Stat Signaling Pathway (AID 446); settings: ME-180 SIE beta-lactamase reporter, IL-6 stimulated, 5 h; at 7.69 µM (top of the series) unless noted;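 further: ME-180 cervical cancer cells given 40 pM IL-6 alongside compound; SIE-controlled beta-lactamase reporter measured as 460/530 nm FRET emission ratio; on the % scale 0 is the no-effect control and ±100 the full control effect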
Method in brief: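 ME-180 SIE-bla cells; overnight plating; cpd + IL-6 40 pM, 5 h, 37 C; LiveBLAzer 2.5 h RT; 460/530 nm emission ratio. Normalized to 300 pM IL-6 and 125 nM JAK inhibitor controls.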

[3] = target: Glucocorticoid receptor (Homo sapiens) (UniProt P04150); test: GR-GFP Redistribution (AID 450;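 active means compounds whose dose series gives a full or clear partial fitted curve of increased nuclear translocation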; further: potency means the concentration at half of the fitted maximal effect); settings: U2OS GR-GFP nuclear translocation, laser cytometry, 2 h
[4] = target: Glucocorticoid receptor (Homo sapiens) (UniProt P04150); test: GR-EFC Redistribution (AID 451; calls by dose curve; further: potency means the concentration at half of the fitted maximal effect); settings: CHO-K1 GR-EFC translocation, beta-gal luminescence, 2 h
Method in brief: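 CHO-K1 cells stably expressing nuclear-localized β-gal enzyme acceptor and GR fused C-terminally to the enzyme donor fragment; ligand-driven nuclear translocation restores β-gal by complementation. Compounds titrated up to 46 uM final, 2 h at 37 °C; luminescence read.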

[5] = target: Mitogen-activated protein kinase 10 (Mus musculus) (UniProt Q61831); test: JNK3 AlphaScreen Assay (AID 530);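 further: kinase came from lysate of stimulated human HepG2 cells; signal reports phosphorylation of biotinylated GST-cJun 1-79 at Ser73 with 10 µM ATP; on the % scale 0 is the no-effect control and ±100 the full control effect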
Method in brief: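 Inhibitors reduce antibody binding to phosphorylated biotin-cJun, lowering AlphaScreen luminescence. Lysates from HepG2 cells pre-activated by IL-1beta plus TNF-alpha supplied JNK3; compounds were titrated.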

[6] = target: 3',5'-cyclic-AMP phosphodiesterase 4B (Homo sapiens) (UniProt Q07343); test: qHTS Assay for Inhibitors of PDE-IV (AID 607; active means well fitted activation curve with a large enough effect in the main read-out, with a control signal flat, not every such curve was filed as active; further: % of control where 0% means no effect)
Method in brief: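 ACTOne HEK293 cells carry a modified cAMP-gated CNG channel and express endogenous PDE4; plated 1000 cells/well, compounds up to 22.9 uM final. Membrane-potential dye fluorescence (ex 535/em 590) was read; parental cells received 10 uM forskolin + 100 uM RO 20-1724.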

[7] = Confirmation and Secondary Assay for Modulators of Hemoglobin Beta Chain Splicing at IVS2 654 locus (AID 910; active means well fitted curve in the direction sought with a large enough effect; an effect the other way counts as inactive or inconclusive;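 further: per-well total GFP intensity by laser scanning cytometry after 2-day treatment; % of control where 0% means no effect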)
Method in brief: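 HeLa cells stably carrying EGFP interrupted by mutant beta-globin IVS2-654 intron (CMV-driven) were treated with compound for 2 days at 37C; corrected splicing was scored as total peak GFP intensity per well (488 nm excitation, 500-520 nm emission).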

[8] = qHTS Assay for Identification of Small Molecule Agonists for Hypoxia Response Element Signaling Pathway (AID 914; active means well fitted activation curve with a large enough effect in the signal ratio, with a control signal flat, not every such curve was filed as active; the % refers to the signal ratio; further: potency means the concentration at half of the fitted maximal effect); settings: ME-180 HRE-bla reporter, beta-lactamase ratio, CoCl2, 17 h; activation: stronger effect = higher value
Method in brief: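 AC50 values come from titration-series %Activity, taken as the 460/530nm ratio of CCF4 fluorescence (excitation 405nm). CellSensor HRE-bla ME-180 cells were treated 17 hours at 37 C with compound plus an EC50 level of CoCl2.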

[9] = Confirmation and Secondary Assay for Modulators of Hemoglobin Beta Chain Splicing at IVS2 705 locus (AID 930; active means well fitted curve in the direction sought with a large enough effect; an effect the other way counts as inactive or inconclusive;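 further: HeLa cells stably expressing the EGFP-705 splicing reporter; % of control where 0% means no effect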)
Method in brief: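 Restored EGFP fluorescence after 2-day compound exposure reports splicing correction in IVS2-705 EGFP reporter HeLa cells; positive control was 500 nM splice-blocking PNA oligo. Signal measured as well total peak GFP intensity (488 nm excitation).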

[10] = qHTS Assay for Lipid Storage Modulators (AID 1519; calls by dose curve); settings: Drosophila S3 cells, BODIPY lipid droplet/cell ratio, laser cytometry, cells loaded with oleic acid; for activity change, negative = inhibition: at 57.5 µM (top of the series)
Method in brief: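 Cells seeded at 5,000 per well were treated with compounds over a concentration series and loaded with oleic acid (400 uM, as added). Lipid droplet fluorescence (488 nm excitation, 500-530 nm channel) was read by laser-scanning cytometry and normalized to 20 uM Triacsin C.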

[11] = Counterscreen qHTS for small molecule stabilizers of the endoplasmic reticulum resident proteome: GLuc-NoTag assay (AID 1508627; active means well fitted curve in the direction sought with a large enough effect; an effect the other way counts as inactive or inconclusive;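 further: SH-SY5Y cells given compound then 100 nM thapsigargin to empty ER calcium; 0% = thapsigargin alone and -100% = DMSO vehicle control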)
Method in brief: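 SH-SY5Y cells stably expressing constitutively secreted GLuc (no SERCaMP tag) were pre-incubated 5 h, treated with compound for 19 h, then 100 nM thapsigargin for 4 h at 37C; medium GLuc read by coelenterazine luminescence.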

[12] = AP1 Signaling Pathway (AID 357); settings: ME-180 (cervical carcinoma) AP-1-bla reporter, EGF-induced, beta-lactamase ratio, 5 h; at 7.69 µM (top of the series) unless noted;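 further: ME-180 reporter cells stimulated with EGF at its EC50 level; on the % scale 0 is the no-effect control and ±100 the full control effect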
Method in brief: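 Titration-series screen for positive or negative modulators of EC50 EGF-induced signaling in ME-180 cells carrying an AP-1-driven beta-lactamase reporter. After 5 hours at 37 degrees Celsius, CCF4 460nm/530nm emission ratio gave %Activity; AC50 values derived.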

[13] = NFAT Signaling Pathway (AID 444); settings: Jurkat NFAT-bla M1, carbachol, beta-lactamase ratio, 5 h; at 7.69 µM (top of the series) unless noted;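 further: carbachol stimulus at about its EC50 of 1 µM final; on the % scale 0 is the no-effect control and ±100 the full control effect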
Method in brief: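 Jurkat cells carrying an NFAT-driven β-lactamase reporter and co-transfected muscarinic M1 receptor were treated with compound plus carbachol (1 uM final, an EC50 level) for 5 h at 37 °C. CCF4 loading followed for 1 h at RT; 460/530 nm ratio gave %activity.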

[14] = target: Cytochrome P450 3A4 (Homo sapiens) (UniProt P08684); test: qHTS Assay for Activators of Cytochrome P450 3A4 (AID 885; active means well fitted curve in the direction sought with a large enough effect; an effect the other way counts as inactive or inconclusive; further: nearly all actives have a fitted effect of over 65% in size)
Method in brief: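 20nM CYP3A4 + 25uM Luciferin-PPXE (=KM), 200mM KPO4; cpd 10 min RT; NADPH regen, 60 min RT; stop w/ detection buffer, 20 min; luminescence. Normalized to 57 uM ketoconazole.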

[15] = target: Cytochrome P450 1A2 (Homo sapiens) (UniProt P05177); test: p450-cyp1a2 (AID 410; calls by dose curve; further: potency means the concentration at half of the fitted maximal effect;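 on activity change, negative = inhibition: -100% = full effect of reference inhibitor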)
Method in brief: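 Luminescent readout of luciferin formed from Luciferin-ME by human CYP1A2; data normalized against complete inhibition by 57 uM furafylline. Enzyme 20nM, substrate 100uM at Km, 100mM KPO4 buffer, 60 min reaction at room temperature.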

[16] = Confirmatory qHTS for small molecule stabilizers of the endoplasmic reticulum resident proteome: Secreted ER Calcium Modulated Protein (SERCaMP) assay (AID 1508628; active means well fitted curve in the direction sought with a large enough effect; an effect the other way counts as inactive or inconclusive; further: nearly all actives have a fitted effect of over 40% in size; further: potency means the concentration at half of the fitted maximal effect)
Method in brief: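 SH-SY5Y cells stably expressing GLuc-SERCaMP, treated 16 h with compound (primary 1.53, 7.67, 38.3 uM; confirmation 11 concentrations, up to 76.6 uM), then 100 nM thapsigargin for 4 h. Secreted Gaussia luciferase in medium read by coelenterazine luminescence.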

[17] = Cell Viability qHTS for small molecule stabilizers of the endoplasmic reticulum resident proteome (AID 1508629; active means well fitted curve in the direction sought with a large enough effect; an effect the other way counts as inactive or inconclusive); settings: cell viability counter-screen, 100 nM thapsigargin for final 4 h
[18] = target: Dual specificity protein kinase CLK4 (Homo sapiens) (UniProt Q9HAZ1); test: qHTS Assay for Inhibitors of CDC-like Kinase 4 (Kinase-Glo Assay) (AID 1770; active means well fitted curve in the direction sought with a large enough effect; an effect the other way counts as inactive or inconclusive; further: on the % scale 0 is the no-effect control and ±100 the full control effect; nearly all actives have a fitted effect of over 65% in size)
Method in brief: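 Luminescent ATP-depletion read-out (Kinase-Glo) after 4.5 h room-temperature reaction of Clk4 (25 nM final) with RS peptide (100 uM) and ATP (1 uM), pH 7.5 Tris buffer with MgCl2 and DTT.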

[19] = target: Dual specificity protein kinase CLK4 (Homo sapiens) (UniProt Q9HAZ1); test: qHTS Assay for Inhibitors of CDC-like Kinase 4 (ADP-Glo Assay) (AID 1771; active means well fitted curve in the direction sought with a large enough effect; an effect the other way counts as inactive or inconclusive; further: on the % scale 0 is the no-effect control and ±100 the full control effect; nearly all actives have a fitted effect of over 70% in size)
Method in brief: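 Luminescence from ADP-Glo reports ADP produced by 25 nM Clk4 acting on 100 uM RS repeat peptide with 1 uM ATP over 1 hr at room temperature; residual ATP is depleted before ADP is converted to ATP for detection.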

[20] = target: Ubiquitin carboxyl-terminal hydrolase 1 (Homo sapiens) (UniProt O94782); test: Inhibitors of USP1/UAF1: Pilot qHTS (AID 504865; active means well fitted curve in the direction sought with a large enough effect; an effect the other way counts as inactive or inconclusive;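 further: rhodamine fluorescence freed from ubiquitin-rhodamine substrate followed over time; top concentration of the series differs between compounds; on the % scale 0 is the no-effect control and ±100 the full control effect; nearly all actives have a fitted effect of over 35% in size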)
Method in brief: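 Deubiquitinase activity followed as kinetic rhodamine fluorescence release from 150 nM Ub-Rho. 1 nM USP1/UAF1 with compound, after 15 min room-temperature preincubation, in HEPES pH 7.8 buffer containing TCEP, EDTA, BSA and Tween-20.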

[21] = measured here: cell count channel max response
[22] = measured here: lipid channel max response

Sequence of Cytochrome P450 1A2 (Homo sapiens) (P05177 whole entry, looked up): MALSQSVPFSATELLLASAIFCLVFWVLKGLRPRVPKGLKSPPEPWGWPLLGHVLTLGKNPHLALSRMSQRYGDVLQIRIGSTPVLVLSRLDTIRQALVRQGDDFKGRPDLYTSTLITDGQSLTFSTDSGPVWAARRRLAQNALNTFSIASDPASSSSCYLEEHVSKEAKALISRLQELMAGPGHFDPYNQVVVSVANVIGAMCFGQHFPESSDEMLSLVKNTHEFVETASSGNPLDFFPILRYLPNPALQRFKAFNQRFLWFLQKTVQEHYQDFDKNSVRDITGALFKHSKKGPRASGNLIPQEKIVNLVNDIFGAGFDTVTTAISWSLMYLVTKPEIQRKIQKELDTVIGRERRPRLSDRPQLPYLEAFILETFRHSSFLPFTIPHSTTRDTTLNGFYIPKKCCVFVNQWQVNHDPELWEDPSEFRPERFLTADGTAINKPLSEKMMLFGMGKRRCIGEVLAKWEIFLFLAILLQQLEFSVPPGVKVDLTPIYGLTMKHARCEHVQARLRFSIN
Sequence of Cytochrome P450 3A4 (Homo sapiens) (P08684 whole entry, looked up): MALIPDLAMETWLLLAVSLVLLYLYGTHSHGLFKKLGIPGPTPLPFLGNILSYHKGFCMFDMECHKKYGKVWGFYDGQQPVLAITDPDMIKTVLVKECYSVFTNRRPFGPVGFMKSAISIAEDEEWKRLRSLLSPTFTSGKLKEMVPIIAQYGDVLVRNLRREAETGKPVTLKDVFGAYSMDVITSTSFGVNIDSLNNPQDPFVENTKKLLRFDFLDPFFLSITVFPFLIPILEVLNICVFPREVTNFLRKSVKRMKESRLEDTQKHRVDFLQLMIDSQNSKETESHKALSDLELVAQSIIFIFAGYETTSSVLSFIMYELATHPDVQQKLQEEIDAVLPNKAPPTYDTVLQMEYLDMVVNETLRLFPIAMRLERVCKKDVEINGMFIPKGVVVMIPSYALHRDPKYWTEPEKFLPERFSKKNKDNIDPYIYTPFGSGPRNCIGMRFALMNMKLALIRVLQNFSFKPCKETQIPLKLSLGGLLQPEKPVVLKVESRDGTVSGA
Sequence of Glucocorticoid receptor (Homo sapiens) (P04150 whole entry, looked up, the tested form may be a part): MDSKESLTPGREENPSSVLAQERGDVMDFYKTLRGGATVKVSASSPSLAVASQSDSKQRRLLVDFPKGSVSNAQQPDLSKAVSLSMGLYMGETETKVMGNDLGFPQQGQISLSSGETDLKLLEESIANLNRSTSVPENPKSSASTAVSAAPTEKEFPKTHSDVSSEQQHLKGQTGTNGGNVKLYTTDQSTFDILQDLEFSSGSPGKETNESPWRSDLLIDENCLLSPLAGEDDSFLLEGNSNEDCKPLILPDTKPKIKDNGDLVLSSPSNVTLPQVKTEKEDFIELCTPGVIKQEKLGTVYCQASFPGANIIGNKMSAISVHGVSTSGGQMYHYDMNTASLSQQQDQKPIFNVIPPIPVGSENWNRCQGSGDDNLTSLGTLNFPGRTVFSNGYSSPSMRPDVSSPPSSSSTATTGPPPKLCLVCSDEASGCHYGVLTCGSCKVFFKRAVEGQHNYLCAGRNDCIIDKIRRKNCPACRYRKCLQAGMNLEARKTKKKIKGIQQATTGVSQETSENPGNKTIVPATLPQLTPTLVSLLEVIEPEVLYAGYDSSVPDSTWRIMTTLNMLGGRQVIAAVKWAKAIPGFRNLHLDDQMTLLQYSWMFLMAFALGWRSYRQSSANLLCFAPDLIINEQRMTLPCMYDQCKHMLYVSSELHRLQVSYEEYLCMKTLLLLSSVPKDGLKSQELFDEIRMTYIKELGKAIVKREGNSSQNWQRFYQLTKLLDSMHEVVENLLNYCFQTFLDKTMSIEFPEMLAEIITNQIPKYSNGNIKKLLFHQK
Sequence of 3',5'-cyclic-AMP phosphodiesterase 4B (Homo sapiens) (Q07343 whole entry, looked up): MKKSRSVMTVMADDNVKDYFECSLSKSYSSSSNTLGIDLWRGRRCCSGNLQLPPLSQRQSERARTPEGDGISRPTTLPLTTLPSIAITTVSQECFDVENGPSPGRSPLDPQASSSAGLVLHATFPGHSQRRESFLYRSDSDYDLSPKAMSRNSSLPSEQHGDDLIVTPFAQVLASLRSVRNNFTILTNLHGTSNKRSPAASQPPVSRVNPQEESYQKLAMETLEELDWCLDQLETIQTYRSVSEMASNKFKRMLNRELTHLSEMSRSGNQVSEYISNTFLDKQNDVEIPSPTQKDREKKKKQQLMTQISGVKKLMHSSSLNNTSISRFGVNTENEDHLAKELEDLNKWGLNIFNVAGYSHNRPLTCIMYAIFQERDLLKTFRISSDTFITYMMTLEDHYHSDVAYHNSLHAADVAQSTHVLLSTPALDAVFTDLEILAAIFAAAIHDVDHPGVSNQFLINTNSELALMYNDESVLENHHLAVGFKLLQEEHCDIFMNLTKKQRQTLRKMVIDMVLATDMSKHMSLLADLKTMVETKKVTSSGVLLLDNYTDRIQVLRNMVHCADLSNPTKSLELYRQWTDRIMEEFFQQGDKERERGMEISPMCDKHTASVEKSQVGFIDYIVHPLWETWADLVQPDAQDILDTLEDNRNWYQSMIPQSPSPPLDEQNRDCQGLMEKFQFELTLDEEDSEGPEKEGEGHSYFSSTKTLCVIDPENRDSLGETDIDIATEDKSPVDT
Sequence of Lysosomal acid glucosylceramidase (Homo sapiens) (P04062 whole entry, looked up): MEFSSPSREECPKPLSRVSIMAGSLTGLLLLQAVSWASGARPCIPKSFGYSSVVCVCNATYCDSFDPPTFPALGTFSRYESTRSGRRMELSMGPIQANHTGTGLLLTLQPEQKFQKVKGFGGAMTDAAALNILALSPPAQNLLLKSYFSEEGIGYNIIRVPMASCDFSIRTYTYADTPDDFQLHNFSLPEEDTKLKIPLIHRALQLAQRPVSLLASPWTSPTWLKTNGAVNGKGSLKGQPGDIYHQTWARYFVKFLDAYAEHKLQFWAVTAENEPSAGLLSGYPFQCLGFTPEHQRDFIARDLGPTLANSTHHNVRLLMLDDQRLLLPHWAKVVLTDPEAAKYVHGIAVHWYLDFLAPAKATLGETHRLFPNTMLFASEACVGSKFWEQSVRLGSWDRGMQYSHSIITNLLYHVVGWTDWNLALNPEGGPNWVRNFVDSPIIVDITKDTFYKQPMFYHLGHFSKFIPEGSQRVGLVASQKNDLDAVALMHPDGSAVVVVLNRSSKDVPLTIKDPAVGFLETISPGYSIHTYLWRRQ
Sequence of Dual specificity protein kinase CLK4 (Homo sapiens) (Q9HAZ1 whole entry, looked up): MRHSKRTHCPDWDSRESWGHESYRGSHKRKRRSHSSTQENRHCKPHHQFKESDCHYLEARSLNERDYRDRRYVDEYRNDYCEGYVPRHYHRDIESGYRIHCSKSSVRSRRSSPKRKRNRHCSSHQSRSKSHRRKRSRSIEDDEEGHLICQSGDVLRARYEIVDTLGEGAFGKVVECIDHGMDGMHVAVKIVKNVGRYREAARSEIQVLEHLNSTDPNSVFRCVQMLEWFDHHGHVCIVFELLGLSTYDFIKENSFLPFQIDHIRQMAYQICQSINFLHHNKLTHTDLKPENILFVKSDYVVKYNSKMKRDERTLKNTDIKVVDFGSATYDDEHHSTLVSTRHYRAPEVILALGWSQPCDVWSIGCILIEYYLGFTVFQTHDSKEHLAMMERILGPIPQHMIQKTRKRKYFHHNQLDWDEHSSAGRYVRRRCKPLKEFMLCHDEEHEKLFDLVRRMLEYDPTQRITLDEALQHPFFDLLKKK
Sequence of Ubiquitin carboxyl-terminal hydrolase 1 (Homo sapiens) (O94782 whole entry, looked up): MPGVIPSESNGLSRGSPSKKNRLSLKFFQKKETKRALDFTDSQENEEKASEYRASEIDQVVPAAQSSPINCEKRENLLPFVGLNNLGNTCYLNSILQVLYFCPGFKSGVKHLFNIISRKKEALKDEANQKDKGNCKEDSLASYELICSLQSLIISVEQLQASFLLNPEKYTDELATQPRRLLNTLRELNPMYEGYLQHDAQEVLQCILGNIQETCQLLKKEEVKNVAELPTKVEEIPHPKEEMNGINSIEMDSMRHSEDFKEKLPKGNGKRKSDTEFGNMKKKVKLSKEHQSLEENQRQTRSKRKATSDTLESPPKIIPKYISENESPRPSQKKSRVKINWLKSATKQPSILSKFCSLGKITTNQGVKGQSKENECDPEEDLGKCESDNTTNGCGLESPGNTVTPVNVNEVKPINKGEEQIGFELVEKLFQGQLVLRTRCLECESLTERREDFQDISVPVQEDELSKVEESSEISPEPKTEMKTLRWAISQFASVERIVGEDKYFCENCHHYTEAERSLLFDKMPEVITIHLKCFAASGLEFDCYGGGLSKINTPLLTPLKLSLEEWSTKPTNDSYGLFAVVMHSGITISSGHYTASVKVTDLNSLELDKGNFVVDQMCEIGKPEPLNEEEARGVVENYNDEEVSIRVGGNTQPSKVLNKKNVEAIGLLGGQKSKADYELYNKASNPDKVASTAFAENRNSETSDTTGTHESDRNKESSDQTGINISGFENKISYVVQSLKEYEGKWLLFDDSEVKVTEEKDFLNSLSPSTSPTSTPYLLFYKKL

COc1ccccc1-c1cncnc1NCCN1CCOCC1
4.66%: max response [10, 22]
active: Potency [8] 2.51 µM
inactive: Potency [1] > 11.4 µM | activity, negative = inhibition [2] 1.09% | Potency [3] > 46 µM | Potency [4] > 46 µM | outcome [5] | Potency [6] | outcome [7] | outcome [9] | activity change, negative = inhibition [10] 0.65% | Potency [11]
4.25%: max response [10, 21]

COc1ncc2nc(CCc3ccccc3)c(=O)n(C3CC3)c2n1
inactive: Potency [1] > 11.4 µM | activity change, negative = inhibition [12] -0.42% | activity change, negative = inhibition [13] 0.053% | activity, negative = inhibition [2] -2.79% | Potency [3] > 9.22 µM | Potency [4] > 46 µM | outcome [5] | Potency [6] | Potency [14] | Potency [11]

N#CCCn1c(=O)c(-c2cc(F)cc(F)c2)nc2cnc(OCc3ccccc3)nc21
active: Potency [15] 6.31 µM | Potency [16] 44.7 µM
inactive: Potency [1] > 11.4 µM | activity change, negative = inhibition [12] -10.3% | activity change, negative = inhibition [13] -0.0706% | activity, negative = inhibition [2] 3.6% | Potency [3] > 9.22 µM | Potency [4] > 46 µM | outcome [5] | Potency [6] | Potency [14]

O=C(c1cc(C(F)(F)F)cc(C(F)(F)F)c1)N1CCC2(CC1)CN(c1ccccn1)C2
active: Potency [1] 0.37 µM
inactive: activity change, negative = inhibition [12] -8.97% | Potency [15] | activity, negative = inhibition [2] -17.5% | Potency [4] > 46 µM | outcome [5] | Potency [6] | Potency [16] | max response [17] -18%

O=c1c(CCc2ccccc2)nc2cnc(N3CCNCC3)nc2n1C1CC1
16.7%: max response [10, 21]
18.1%: max response [10, 22]
inactive: Potency [1] > 11.4 µM | activity change, negative = inhibition [12] -9.21% | activity change, negative = inhibition [13] -7.73% | activity, negative = inhibition [2] -12.8% | Potency [3] > 9.22 µM | Potency [4] > 46 µM | outcome [5] | Potency [14] | activity change, negative = inhibition [10] 2.72% | Potency [18] | Potency [19] | Potency [20] | Potency [11]

N#CCCn1c(=O)c(CCc2ccccc2)nc2cnc(OCc3ccccc3)nc21
active: Potency [15] 12.6 µM | Potency [16] 31.6 µM
inactive: Potency [1] > 11.4 µM | activity change, negative = inhibition [12] -4.26% | activity change, negative = inhibition [13] -3.34% | activity, negative = inhibition [2] -0.503% | Potency [3] > 9.22 µM | Potency [4] > 46 µM | Potency [14]

FC(F)(F)c1ccccc1-c1nc(N2CCNCC2)c2ccccc2n1
active: Potency [15] 10 µM | Potency [16] 20 µM
21.9%: max response [10, 22]
13.7%: max response [10, 21]
inactive: Potency [1] > 11.4 µM | activity change, negative = inhibition [12] 6.77% | activity, negative = inhibition [2] 11.2% | Potency [3] > 46 µM | Potency [4] > 46 µM | outcome [5] | Potency [6] | outcome [7] | outcome [9] | activity change, negative = inhibition [10] 7.02% | Potency [20]
